Test results as given in PubChem BioAssay (NCATS).
Results filed as inconclusive are left out. A call without a number means that no potency is given here. Calls of active or inactive are those of the source. Unless noted, the call rests on the fitted dose curve.

Key:
[1] = qHTS for Inhibitors of the Functional Ribonucleoprotein Complex (vRNP) of Lassa (LASV) Arenavirus: LASV Primary Screen - GLuc reporter signal (AID 1347082; calls by dose curve; tested in HEK293 reporter line; further: nearly all actives have a fitted effect of over 60% in size; further: potency means the concentration at half of the fitted maximal effect)
[2] = qHTS for Inhibitors of the Functional Ribonucleoprotein Complex (vRNP) of Lassa (LASV) Arenavirus: Viability assay - alamar blue signal for LASV Primary Screen (AID 1347083; calls by dose curve; tested in HEK293 reporter line; further: nearly all actives have a fitted effect of over 80% in size; further: potency means the concentration at half of the fitted maximal effect)
[3] = qHTS for Inhibitors of the Functional Ribonucleoprotein Complex (vRNP) of Lymphocytic Choriomeningitis Arenaviruses (LCMV): Viability assay - alamar blue signal for LCMV Primary Screen (AID 1347085; calls by dose curve; tested in HEK293 reporter line; further: nearly all actives have a fitted effect of over 80% in size; further: potency means the concentration at half of the fitted maximal effect)
[4] = target: Nucleoprotein (Lymphocytic choriomeningitis virus (strain Armstrong)) (UniProt P09992); test: qHTS for Inhibitors of the Functional Ribonucleoprotein Complex (vRNP) of Lymphocytic Choriomeningitis Arenaviruses (LCMV): LCMV Primary Screen - GLuc reporter signal (AID 1347086); further: nearly all actives have a fitted effect of over 70% in size; further: potency means the concentration at half of the fitted maximal effect
[5] = Confirmatory qHTS to identify inhibitors of SARS-CoV-2 cell entry (AID 1645844); further: potency means the concentration at half of the fitted maximal effect; nearly all actives have a fitted effect of over 45% in size
Outline: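 Luminescence entry read-out after 48 h: spike-pseudotyped MLV particles (Wuhan-Hu-1, 19-aa C-terminal truncation) added to compound-pretreated (1 h) HEK293-ACE2 cells; Data were normalised to bald PP and spike PP wells.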

[6] = Cytotoxicity counterscreen for inhibitors of SARS-CoV-2 cell entry (AID 1645845); further: nearly all actives have a fitted effect of over 50% in size
Outline: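 ATP-content luminescence (ATPLite 1step, 15 min RT) read after 48 h compound exposure of Expi293F cells stably expressing human ACE2; normalized to cells-only wells and media-only wells.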

[7] = Primary qHTS to identify inhibitors of SARS-CoV-2 cell entry (AID 1645846); details: activity change, negative = inhibition: at 57.1 µM (top of the series) unless noted; further: nearly all actives have a fitted effect of over 45% in size
Outline: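 Entry measured by luciferase signal 48 h after adding SARS-CoV-2-S pseudotyped MLV particles to HEK293-ACE2 cells preincubated 1 h with compounds. Normalisation: bald particles and spike particles.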

[8] = VSVG counterscreen qHTS to identify inhibitors of SARS-CoV-2 cell entry (AID 1645847); further: potency means the concentration at half of the fitted maximal effect; nearly all actives have a fitted effect of over 65% in size
Outline: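 Luminescence read after 48 h infection at 37 C with VSV-G-pseudotyped MLV particles, following 1 h compound exposure of Expi293F cells stably expressing human ACE2; scaled between bald particle and VSV-G particle wells.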

[9] = target: Cytochrome P450 3A4 (Homo sapiens) (UniProt P08684); test: qHTS Assay for Inhibitors and Substrates of Cytochrome P450 3A4 (AID 884; active means well fitted curve in the direction sought with a large enough effect; an effect the other way counts as inactive or inconclusive; further: nearly all actives have a fitted effect of over 50% in size)
Outline: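 Luminescent readout of luciferin produced by CYP3A4 (20 nM) dealkylation of Luciferin-PPXE, 25 uM (its KM). NADPH-driven reaction ran 60 min at RT after 10 min compound preincubation; data scaled to 57 uM ketoconazole as 100% inhibition.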

[10] = qHTS Assay for Lipid Storage Modulators (AID 1519); details: Drosophila S3 cells, BODIPY lipid droplet/cell ratio, laser cytometry, cells loaded with oleic acid; for activity change, negative = inhibition: at 57.5 µM (top of the series)
Outline: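 Cells seeded at 5,000 per well were treated with compounds over a concentration series and loaded with oleic acid (400 uM, as added). Lipid droplet fluorescence (488 nm excitation, 500-530 nm channel) was read by laser-scanning cytometry and normalized to 20 uM Triacsin C.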

[11] = target: Ubiquitin carboxyl-terminal hydrolase 1 (Homo sapiens) (UniProt O94782); test: Inhibitors of USP1/UAF1: Pilot qHTS (AID 504865; active means well fitted curve in the direction sought with a large enough effect; an effect the other way counts as inactive or inconclusive; further: nearly all actives have a fitted effect of over 35% in size; further: potency means the concentration at half of the fitted maximal effect;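 on activity change, negative = inhibition: rhodamine fluorescence freed from ubiquitin-rhodamine substrate followed over time; top concentration of the series differs between compounds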)
Outline: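 Deubiquitinase activity followed as kinetic rhodamine fluorescence release from 150 nM Ub-Rho. 1 nM USP1/UAF1 with compound, after 15 min room-temperature preincubation, in HEPES pH 7.8 buffer containing TCEP, EDTA, BSA and Tween-20.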

[12] = target: DNA dC->dU-editing enzyme APOBEC-3G (Homo sapiens) (UniProt Q9HC16); test: qHTS for inhibitors of Vif-A3G interactions: Validation (AID 588379; active means well fitted curve in the direction sought with a large enough effect; an effect the other way counts as inactive or inconclusive)
Outline: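 Yellow fluorescence (Ex 488, Em 500-530) of Vif-coexpressing HeLa A3G-eYFP cells, scanned by Acumen cytometer, reports blocked A3G degradation. Cells plated at 700/well overnight at 37 deg C before compound addition, then a further overnight compound incubation at 37 deg C.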

[13] = target: Cytochrome P450 3A4 (Homo sapiens) (UniProt P08684); test: qHTS Assay for Activators of Cytochrome P450 3A4 (AID 885; active means well fitted curve in the direction sought with a large enough effect; an effect the other way counts as inactive or inconclusive; further: nearly all actives have a fitted effect of over 65% in size)
Outline: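 Human CYP3A4 dealkylates Luciferin-PPXE to luciferin, which luciferase detection converts to light. Substrate was at its KM (25uM), buffer 200mM KPO4, reaction 60 min at RT.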

[14] = Confirmation and Secondary Assay for Modulators of Hemoglobin Beta Chain Splicing at IVS2 654 locus (AID 910; active means well fitted curve in the direction sought with a large enough effect; an effect the other way counts as inactive or inconclusive;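 further: HeLa cells stably carrying EGFP split by mutant beta-globin IVS2-654 intron; per-well total GFP intensity by laser scanning cytometry after 2-day treatment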)
Outline: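 Readout: per-well total peak green fluorescence (488 nm ex, 500–520 nm em) from objects 5–250 µm, reflecting correct splicing of an EGFP-654 reporter. Compounds were applied for 2 days at 37 °C to overnight-plated HeLa EGFP-654 cells; controls were DMSO and 500 nM IVS2-654 PNA.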

[15] = Confirmation and Secondary Assay for Modulators of Hemoglobin Beta Chain Splicing at IVS2 705 locus (AID 930; active means well fitted curve in the direction sought with a large enough effect; an effect the other way counts as inactive or inconclusive;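 further: HeLa cells stably expressing the EGFP-705 splicing reporter; GFP fluorescence per well restored by corrected splicing of the IVS2-705 intron in EGFP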)
Outline: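 Fluorescence gain (488 nm laser, 500-520 nm PMT) reflects restored correct splicing of a mutant IVS2-705 intron inside EGFP in stably transfected HeLa cells after 2-day compound treatment.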

[16] = target: Alpha-galactosidase (Coffea arabica) (UniProt Q42656); test: Counterscreen for Glucocerebrosidase Inhibitors: qHTS Assay for Coffee Bean alpha-Galactosidase at pH 4.5 (AID 957; active means well fitted curve in the direction sought with a large enough effect; an effect the other way counts as inactive or inconclusive)
Outline: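 Quantitative HTS of compounds (0.7 nM to 77 uM) against coffee bean alpha-galactosidase at pH 4.5, measuring 4-methylumbelliferone fluorescence released from 80 uM substrate.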

[17] = target: Alpha-galactosidase (Coffea arabica) (UniProt Q42656); test: Counterscreen for Glucocerebrosidase Inhibitors: qHTS Assay for Coffee Bean alpha-Galactosidase at pH 5.9 (AID 998; active means well fitted curve in the direction sought with a large enough effect; an effect the other way counts as inactive or inconclusive)
Outline: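 Fluorogenic 4-MU substrate hydrolysis, 80 uM substrate and 2 nM coffee bean alpha-galactosidase, pH 5.9 citrate buffer, 20 min at room temperature, then NaOH/glycine stop. Titration 0.7 nM–77 uM, normalized to no-enzyme and enzyme controls, AC50 via Hill equation.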

[18] = Validation screen for inhibitors of Lassa infection (AID 463096)
[19] = Inducers of the Endoplasmic Reticulum Stress Response (ERSR) in human glioma: Validation (AID 504836; active means well fitted curve in the direction sought with a large enough effect; an effect the other way counts as inactive or inconclusive)
Outline: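 ERSR induction read as luciferase luminescence (Bright-Glo, 10 min at room temperature) in stably transfected human U87-MG glioma cells exposed to compounds for 16 h, using GRP78 as sensor.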

[20] = Confirmatory qHTS for VERO E6 Cytotoxicity Assay: Counterscreen for SARS-CoV-2 CPE Assay (AID 1508605); further: nearly all actives have a fitted effect of over 60% in size
[21] = target: Cytochrome P450 1A2 (Homo sapiens) (UniProt P05177); test: p450-cyp1a2 (AID 410); further: potency means the concentration at half of the fitted maximal effect
Outline: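 Read-out is luminescence from luciferin produced by CYP1A2 demethylation of Luciferin-ME (100uM, at Km). Detection reagent stopped the 60 min NADPH-dependent reaction; signals were normalized to 57 uM furafylline.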

[22] = target: Glucocorticoid receptor (Homo sapiens) (UniProt P04150); test: GR-GFP Redistribution (AID 450;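 active means compounds whose dose series gives a full or clear partial fitted curve of increased nuclear translocation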; further: potency means the concentration at half of the fitted maximal effect); details: U2OS GR-GFP nuclear translocation, laser cytometry, 2 h
[23] = Counterscreen qHTS for small molecule stabilizers of the endoplasmic reticulum resident proteome: GLuc-NoTag assay (AID 1508627; active means well fitted curve in the direction sought with a large enough effect; an effect the other way counts as inactive or inconclusive;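 further: SH-SY5Y cells given compound then 100 nM thapsigargin to empty ER calcium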)
Outline: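 Counterscreen line: SH-SY5Y-GLuc-NoTag cells, treated with compound 19 hr before a 4 hr, 100 nM thapsigargin calcium depletion. Secreted Gaussia luciferase in the medium was measured by luminescence after coelenterazine was added (0.07x final), with cells unlysed.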

[24] = Cell Viability qHTS for small molecule stabilizers of the endoplasmic reticulum resident proteome (AID 1508629; active means well fitted curve in the direction sought with a large enough effect; an effect the other way counts as inactive or inconclusive;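 further: human SH-SY5Y neuroblastoma cells carrying the GLuc-SERCaMP reporter; compound exposure about 46 h in total before the viability read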); details: cell viability counter-screen, 100 nM thapsigargin for final 4 h
[25] = Primary qHTS for small molecule stabilizers of the endoplasmic reticulum resident proteome: Secreted ER Calcium Modulated Protein (SERCaMP) assay (AID 1508630; active means well fitted curve in the direction sought with a large enough effect; an effect the other way counts as inactive or inconclusive)
Outline: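 The SH-SY5Y reporter protocol was run at 3 concentrations up to 38.3 uM (primary) or 11 concentrations (follow-up): 16 h compound, 100 nM thapsigargin for 4 h, then extracellular luciferase luminescence.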

[26] = measured here: cell count channel max response
[27] = measured here: lipid channel max response

Sequence of Nucleoprotein (Lymphocytic choriomeningitis virus (strain Armstrong)) (P09992 whole entry, looked up): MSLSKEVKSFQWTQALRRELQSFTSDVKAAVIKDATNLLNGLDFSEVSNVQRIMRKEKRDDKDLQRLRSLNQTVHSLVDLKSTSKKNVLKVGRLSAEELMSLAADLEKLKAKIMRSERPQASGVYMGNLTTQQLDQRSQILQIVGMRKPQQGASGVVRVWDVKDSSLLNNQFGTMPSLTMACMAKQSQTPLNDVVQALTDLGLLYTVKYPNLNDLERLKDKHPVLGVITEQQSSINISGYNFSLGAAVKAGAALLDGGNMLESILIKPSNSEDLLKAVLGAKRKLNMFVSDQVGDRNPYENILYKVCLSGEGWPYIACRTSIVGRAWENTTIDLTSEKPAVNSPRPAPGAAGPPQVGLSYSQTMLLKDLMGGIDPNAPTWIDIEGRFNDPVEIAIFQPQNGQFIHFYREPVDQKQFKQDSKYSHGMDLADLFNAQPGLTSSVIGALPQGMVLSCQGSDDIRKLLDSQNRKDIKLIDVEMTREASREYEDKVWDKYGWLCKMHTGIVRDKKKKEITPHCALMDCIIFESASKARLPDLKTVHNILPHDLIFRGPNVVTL
Sequence of DNA dC->dU-editing enzyme APOBEC-3G (Homo sapiens) (Q9HC16 whole entry, looked up): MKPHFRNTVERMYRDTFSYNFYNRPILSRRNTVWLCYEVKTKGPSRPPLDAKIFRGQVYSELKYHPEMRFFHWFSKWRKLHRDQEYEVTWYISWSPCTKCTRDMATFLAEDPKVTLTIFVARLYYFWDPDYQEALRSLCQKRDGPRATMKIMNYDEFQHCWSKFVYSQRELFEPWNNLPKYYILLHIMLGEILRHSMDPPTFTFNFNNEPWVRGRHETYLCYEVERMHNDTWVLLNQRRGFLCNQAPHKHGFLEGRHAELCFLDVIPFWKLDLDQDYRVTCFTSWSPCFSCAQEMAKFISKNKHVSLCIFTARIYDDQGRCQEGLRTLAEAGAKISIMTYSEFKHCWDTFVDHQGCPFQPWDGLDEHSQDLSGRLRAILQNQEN
Sequence of Ubiquitin carboxyl-terminal hydrolase 1 (Homo sapiens) (O94782 whole entry, looked up): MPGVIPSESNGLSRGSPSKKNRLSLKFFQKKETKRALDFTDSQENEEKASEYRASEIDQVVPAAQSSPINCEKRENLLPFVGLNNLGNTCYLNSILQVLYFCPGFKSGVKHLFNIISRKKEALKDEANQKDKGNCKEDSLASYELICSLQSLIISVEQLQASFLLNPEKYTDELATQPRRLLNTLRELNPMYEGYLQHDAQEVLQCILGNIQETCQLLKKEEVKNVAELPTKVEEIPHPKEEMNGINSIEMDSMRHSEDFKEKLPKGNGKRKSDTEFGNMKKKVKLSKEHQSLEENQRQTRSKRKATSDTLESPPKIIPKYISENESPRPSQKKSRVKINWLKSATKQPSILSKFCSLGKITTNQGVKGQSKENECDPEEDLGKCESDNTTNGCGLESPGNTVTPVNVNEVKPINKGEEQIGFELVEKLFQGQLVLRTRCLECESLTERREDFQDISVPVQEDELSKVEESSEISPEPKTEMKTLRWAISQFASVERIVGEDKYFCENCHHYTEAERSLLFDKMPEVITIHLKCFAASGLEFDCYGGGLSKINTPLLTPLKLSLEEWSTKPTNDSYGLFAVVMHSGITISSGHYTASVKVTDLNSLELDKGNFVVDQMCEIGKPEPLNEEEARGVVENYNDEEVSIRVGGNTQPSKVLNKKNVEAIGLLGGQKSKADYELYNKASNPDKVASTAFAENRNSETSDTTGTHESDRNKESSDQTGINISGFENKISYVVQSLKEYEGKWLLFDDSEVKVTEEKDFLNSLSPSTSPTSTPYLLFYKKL
Sequence of Cytochrome P450 3A4 (Homo sapiens) (P08684 whole entry, looked up): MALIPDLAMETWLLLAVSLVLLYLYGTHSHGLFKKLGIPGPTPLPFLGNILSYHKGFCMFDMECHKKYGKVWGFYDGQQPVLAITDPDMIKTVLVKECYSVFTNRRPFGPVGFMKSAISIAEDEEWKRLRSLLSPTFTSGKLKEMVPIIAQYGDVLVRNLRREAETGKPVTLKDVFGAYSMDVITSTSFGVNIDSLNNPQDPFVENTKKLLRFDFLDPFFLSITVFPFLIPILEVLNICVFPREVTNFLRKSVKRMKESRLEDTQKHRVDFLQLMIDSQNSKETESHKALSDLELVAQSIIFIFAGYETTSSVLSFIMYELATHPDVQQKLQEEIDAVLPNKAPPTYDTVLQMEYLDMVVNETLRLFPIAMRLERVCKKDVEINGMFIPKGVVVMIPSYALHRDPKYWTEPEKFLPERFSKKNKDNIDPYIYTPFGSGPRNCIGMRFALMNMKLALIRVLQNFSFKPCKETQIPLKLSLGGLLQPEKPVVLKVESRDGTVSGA
Sequence of Alpha-galactosidase (Coffea arabica) (Q42656 whole entry, looked up): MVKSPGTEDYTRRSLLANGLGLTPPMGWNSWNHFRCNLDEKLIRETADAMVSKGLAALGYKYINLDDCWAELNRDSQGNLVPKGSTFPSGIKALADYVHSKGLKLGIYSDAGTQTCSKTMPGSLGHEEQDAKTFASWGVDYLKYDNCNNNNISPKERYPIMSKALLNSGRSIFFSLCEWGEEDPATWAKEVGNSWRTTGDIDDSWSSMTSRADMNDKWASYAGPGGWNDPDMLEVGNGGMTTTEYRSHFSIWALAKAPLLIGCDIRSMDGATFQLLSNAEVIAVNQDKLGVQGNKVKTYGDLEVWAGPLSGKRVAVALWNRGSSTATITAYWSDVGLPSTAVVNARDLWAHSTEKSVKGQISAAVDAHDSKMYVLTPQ
Sequence of Glucocorticoid receptor (Homo sapiens) (P04150 whole entry, looked up): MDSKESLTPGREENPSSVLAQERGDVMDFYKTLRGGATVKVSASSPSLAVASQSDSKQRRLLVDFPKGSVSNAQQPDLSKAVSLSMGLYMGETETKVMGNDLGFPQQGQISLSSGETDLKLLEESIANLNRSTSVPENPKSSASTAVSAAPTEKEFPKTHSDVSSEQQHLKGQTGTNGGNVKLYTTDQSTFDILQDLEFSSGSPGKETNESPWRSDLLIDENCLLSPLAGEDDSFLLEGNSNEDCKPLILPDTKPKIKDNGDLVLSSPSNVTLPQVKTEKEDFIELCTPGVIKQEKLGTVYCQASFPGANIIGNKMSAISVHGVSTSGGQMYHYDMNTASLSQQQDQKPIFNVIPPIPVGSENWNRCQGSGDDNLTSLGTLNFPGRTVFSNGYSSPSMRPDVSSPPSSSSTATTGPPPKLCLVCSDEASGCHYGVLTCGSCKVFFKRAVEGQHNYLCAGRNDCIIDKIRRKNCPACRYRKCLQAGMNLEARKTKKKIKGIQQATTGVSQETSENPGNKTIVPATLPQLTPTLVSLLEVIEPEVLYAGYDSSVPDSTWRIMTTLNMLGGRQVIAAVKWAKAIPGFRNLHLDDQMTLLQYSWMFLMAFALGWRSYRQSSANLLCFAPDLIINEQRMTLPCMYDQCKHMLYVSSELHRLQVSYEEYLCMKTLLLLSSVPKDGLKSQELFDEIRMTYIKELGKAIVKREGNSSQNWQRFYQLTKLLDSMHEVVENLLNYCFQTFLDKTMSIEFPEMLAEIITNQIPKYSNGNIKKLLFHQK
Sequence of Cytochrome P450 1A2 (Homo sapiens) (P05177 whole entry, looked up): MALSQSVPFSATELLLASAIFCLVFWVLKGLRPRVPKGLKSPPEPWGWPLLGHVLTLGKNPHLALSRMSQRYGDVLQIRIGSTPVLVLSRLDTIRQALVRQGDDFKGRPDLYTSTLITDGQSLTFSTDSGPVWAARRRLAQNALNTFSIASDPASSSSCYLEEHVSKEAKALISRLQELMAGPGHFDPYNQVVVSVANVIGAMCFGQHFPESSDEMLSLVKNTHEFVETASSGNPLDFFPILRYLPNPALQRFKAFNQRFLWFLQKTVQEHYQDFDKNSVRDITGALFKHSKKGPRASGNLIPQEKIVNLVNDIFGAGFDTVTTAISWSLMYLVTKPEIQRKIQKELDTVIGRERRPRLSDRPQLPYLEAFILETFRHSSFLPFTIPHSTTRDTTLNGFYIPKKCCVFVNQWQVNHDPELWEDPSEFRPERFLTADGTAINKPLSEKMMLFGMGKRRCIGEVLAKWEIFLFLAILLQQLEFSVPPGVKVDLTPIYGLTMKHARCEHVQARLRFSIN

In the case of `N#CC1(c2cccc(C(=O)Nc3cc(Oc4ccc5nc(NC(=O)C6CC6)sc5n4)ccc3F)c2Cl)CC1`, the Potency [1] is reported as “inactive”, the Potency [2] is reported as “inactive” and the Potency [3] is reported as “inactive”. The Potency [4] was “inactive”, the Potency [5] was 2710 nM (active) and the Potency [6] was “inactive”. The activity change, negative = inhibition [7] was -79.3% and the Potency [8] was 304 nM (active).
In the case of `CN[C@@H](Cc1c[nH]c2ccccc12)C(=O)O`, the Potency [9] is reported as “inactive”, the activity change, negative = inhibition [10] is reported as 2.25% (inactive) and the max response [10, 26] is reported as -7.03%. For the same molecule, the max response [10, 27] was 3.12%, the Potency [11] was “inactive” and the Potency [12] was “inactive”. For the same molecule, the Potency [1] was “inactive”, the Potency [2] was “inactive” and the Potency [3] was “inactive”. For the same molecule, the Potency [4] was “inactive”.
With `C=CCSSCC=C` the Potency [13] was “inactive”, the Potency [14] was “inactive” and the outcome [15] was “inactive”. The activity change, negative = inhibition [10] was 11.8% (inactive), the max response [10, 26] was 5.28% and the max response [10, 27] was 18.2%. The Potency [11] was “inactive”, the Potency [1] was “inactive” and the Potency [2] was “inactive”. The Potency [3] was “inactive” and the Potency [4] was “inactive”.
In the case of `C/C=C1/CN2CC[C@]34C(=C(C=O)[C@H]1C[C@@H]23)Nc1ccccc14`, the activity change, negative = inhibition [10] is reported as -2.11% (inactive), the max response [10, 26] is reported as 7.61% and the max response [10, 27] is reported as 5.28%. The Potency [11] was “inactive”, the Potency [12] was “inactive” and the Potency [1] was “inactive”. The Potency [2] was “inactive”, the Potency [3] was “inactive” and the Potency [4] was “inactive”.
For `Cc1c(CN2CCN(S(C)(=O)=O)CC2)sc2c(N3CCOCC3)nc(-c3cnc(N)nc3)nc12`, the Potency [1] was 86.3 nM (active), the Potency [2] was 43.2 nM (active) and the Potency [3] was 122 nM (active). The Potency [4] was 96.8 nM (active), the Potency [5] was 215 nM (active) and the Potency [8] was 1210 nM (active).
With `O=S(=O)(c1cccc2c(I)cccc12)N1CCCNCC1` the outcome [16] was “inactive”, the outcome [17] was “inactive” and the Potency [18] was “inactive”. For the same molecule, the outcome [19] was “inactive”, the Potency [1] was “inactive” and the Potency [2] was “inactive”. The Potency [3] was “inactive”, the Potency [4] was “inactive” and the Potency [20] was “inactive”. For the same molecule, the Potency [6] was “inactive” and the activity change, negative = inhibition [7] was -29.1%.
For `CCCOc1ccc2[nH]cc(C3=CCNCC3)c2n1`, the Potency [21] was 126 nM (active), the Potency [22] was > 46000 nM (inactive) and the Potency [11] was “inactive”. For the same molecule, the Potency [12] was “inactive”, the Potency [1] was “inactive” and the Potency [2] was “inactive”. For the same molecule, the Potency [3] was “inactive”, the Potency [4] was “inactive” and the Potency [23] was “inactive”. For the same molecule, the max response [24] was 2.34% (inactive).
With `CN1CC(CO)=C[C@H]2c3cccc4[nH]cc(c34)C[C@H]21` the Potency [14] was “inactive”, the outcome [15] was “inactive” and the activity change, negative = inhibition [10] was 6.54% (inactive). The max response [10, 26] was 8.91%, the max response [10, 27] was 13% and the Potency [11] was 50100 nM (active). The Potency [1] was “inactive”, the Potency [2] was “inactive” and the Potency [3] was “inactive”. For the same molecule, the Potency [4] was “inactive”.
With `C/C=C1/CN2CC[C@]34C(=C(C=O)[C@@H]1C[C@H]23)Nc1c(O)cccc14` the Potency [1] was “inactive”, the Potency [2] was “inactive” and the Potency [3] was “inactive”. For the same molecule, the Potency [4] was “inactive” and the Potency [25] was “inactive”.
